Test results taken from the supplement of paper PMC6555819.

Experiments:
Assay in all cases: PBM binding z-score (relative to random genomic background probes); higher = stronger binding; sequences stand for … in GC…GCGATTGACAGCGTAGAATGAAGG
[1] = tested on: RARb homodimer (NR concentration 270 nM)
Procedure, shortened: (§1)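 Ligand-free nuclear receptor dimers were applied to custom Agilent 4×180K protein-binding microarrays whose double-stranded probes carried direct-repeat seeds, single-nucleotide variants, half-site ablations and random human genomic background sequences in 34-nt variable regions. Incubation lasted 1 h. Binding z-scores were computed against the random background probes from regression-normalized fluorescence.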

[2] = tested on: RARg:RXRa (NR concentration 270 nM, RXRa partner concentration 90 nM)
Procedure, shortened: as §1

[3] = tested on: RARg homodimer (NR concentration 270 nM)
Procedure, shortened: as §1

[4] = tested on: RXRa DBDmut IVT, anti-RXR (DBD mutation: RXRa K156A/R161A, NR concentration 90 nM)
Procedure, shortened: as §1

[5] = tested on: RXRa homodimer (NR concentration 180 nM)
Procedure, shortened: as §1

[6] = tested on: THRa:RXRa (NR concentration 90 nM, RXRa partner concentration 90 nM)
Procedure, shortened: as §1

[7] = tested on: THRa homodimer (NR concentration 90 nM)
Procedure, shortened: as §1

[8] = tested on: VDR homodimer (NR concentration 270 nM)
Procedure, shortened: as §1

Sequence	PBM binding z-score [1]	PBM binding z-score [2]	PBM binding z-score [3]	PBM binding z-score [4]	PBM binding z-score [5]	PBM binding z-score [6]	PBM binding z-score [7]	PBM binding z-score [8]
TCTATTAATTGAAGGGCAACCGACGAGTCCGTTT	1.05	0.656	0.454	1.24	0.717	0.258	0.559	2.19
AGAACGAGGGCAATGAGTTGCTAGCACGGGTGGC	0.949	0.847	1.24	1.67	0.545	0.677	-0.316	1.49
GCTCGGAGGACAAGGTCAGAGCGTTGTCCGTAGA	2.97	3.26	3.69	0.33	2.43	2.89	1.25	0.555
GCTTGTAGTTCAAGGTTAAGAAAGACTAAGCTAA	1.6	2.24	2.5	1.91	2.17	2.09	0.091	0.851
GCTATTAGTTGAATGGGCAACCGAATGATTCTCG	-0.506	-0.114	0.0984	0.405	-0.209	-0.559	-0.678	-0.095
CGTCCACGGTCAATGCTAGGTCAGTGAAAGCATT	3.02	3.59	3.1	0.356	0.354	2.12	0.347	-0.19
CTACCAAGGTGTACAAGGTCGTTGATTACTATTC	1.21	0.657	0.16	1.14	0.934	1.99	1.32	2.13
GCATATAGGTAATCCAAGGTGAAAGTCCGATTGT	0.964	0.387	0.453	0.551	0.399	4.57	1.35	0.0892
CCAGACATGTGAGAAGGTAACTCAGCCTCGATTA	0.158	-0.0792	0.231	0.753	0.09	-0.0389	0.447	0.382
CGTCCAAGGTCAGTGCTAGGTCAGTGAAAGCATT	4.72	6.51	6.07	2.72	4.15	3.98	2.41	2
TAGCCTAGGTCATTGGGCCAGTGTAGTACGCATC	3	3.57	4.14	1.61	2.7	2.94	0.8	1.07
TCTTGTAGATCAAGCAGGTTAAGAGAGCCTGAGT	0.0574	-0.24	-0.296	0.088	0.168	0.276	-0.531	-0.291
CTCGAAAGGTCGGTTGAGTTGAGTATACGGATAA	1.34	2.4	2.35	1.33	1.81	3.4	0.44	1.37
ATTATTAGTTGACTTAGGGCAACCGATACGACGC	1.41	1.11	1.23	0.507	0.918	1.65	1.03	1.41
GCTGCTAGATCAACTGATGGTCAGCTAAAGCTCG	-0.449	-0.186	-0.352	-0.229	-0.482	-0.352	-1.12	-0.805
TTACCAAGGTGAAAGGTCGTGGATGCACGCCTTG	2.98	5.09	2.53	0.256	6.85	3.45	0.939	0.435
TCATATAGGTAAACACGTGAAAGTCCGTAAGTTA	0.112	0.245	0.371	1.31	0.661	0.0438	0.238	0.164
TCTTGTAGATCAATCAGGTTAAGAAAGCCTGAGT	0.194	0.0482	-0.074	0.724	0.241	1.02	0.308	0.0655
AGAGTGAGGTTATACGTAGATCAGGGAAGAAAGT	1.53	1.82	1.28	1.38	2.03	2.21	1.15	1.41
CCTGCTAGGTAAATGGTCAGCTAAAGCAGCTCGC	-0.0242	-0.351	-0.323	-0.0563	-0.478	-0.113	-0.416	-0.618
CCTTACGGGTCACGATGTTATAGCACGACGAGCG	3.21	5.22	5.07	0.775	5.71	2.88	0.472	0.567
AGTCAAAGTTCACTAGGTAACGTTAGATTCAGCT	3.56	4.93	5.57	4.15	4	2.05	0.157	3.87
TCGAGTAGGTTACCAATGGGGCATACAGCTTTCT	0.633	1.41	0.627	0.223	1.01	0.248	-0.753	-0.212
TTACCAAGGTGAAGTTCGTTGATCCCTCTGTAGA	1.18	0.78	0.824	1.02	0.97	1.8	0.676	1.66
CGTCCAGGGTCATAGGAGGTCAGTGAAGACAGAT	4.98	6.27	6.23	3.62	6.72	5.12	2.18	4.31
ATCTCTAGGTAAAAGTTAAGTGAATCCCGAGGAT	-0.425	0.121	0.586	-0.231	0.0332	0.344	-0.106	0.265
ACAGAGAGGTGAGTGAAGGTAACTCAGCTGGACG	0.91	0.89	1.24	-0.227	0.647	2.59	0.294	-0.548
CCTTACGGGTCACGAAGTTATAGCACGACGAGCG	3.14	5.21	4.74	1.29	5.71	2.87	0.0516	0.721
